From PubChem BioAssay AID651812 (National Center for Advancing Translational Sciences (NCATS), 2012)
In all, about 2,100 compounds went through this assay and about 650 (31%) were called active. Roughly 16% stayed inconclusive and do not appear here. The call rests on the fitted dose curve; in most records, active means well fitted inhibition curve with a large enough effect; inconclusive means small, poorly fitted or top-dose-only effect; inactive means flat fitted curve, though single readings scatter. Some of the results follow. Entries that show only a call come without a potency.

Assay: qHTS for inhibitors of Vif-A3G interactions: Cherry picks; further: nearly all actives have a fitted effect of over 80% in size
Conditions: HeLa A3G-eYFP + Vif (tagged APOBEC3G with the HIV-1 protein that degrades it), 24 h; Potency: eYFP fluorescence increase; series mostly up to 36.9 µM
Description: The recent discovery and characterization of host restriction factors, which provide a potent defense to invading retroviruses, has provided new targets for antiviral drug development. APOBEC3G (A3G) and APOBEC3F (A3F) are potent cytidine deaminases that block HIV-1 replication; HIV-1 expresses the Vif protein, which counteracts A3G and A3F by binding to them and inducing their proteasomal degradation. The Vif-A3G and Vif-A3F interactions provide two potential targets for development of small molecules which can interfere with the ability of Vif to degrade A3G or A3F. […] To identify inhibitors that can interfere with Vif mediated degradation of A3G and A3F, we have developed Hela cell lines that stably express A3G or A3F tagged with eYFP at the C-terminal end (A3G-eYFP or A3F-eYFP, respectively) and Vif. In the absence of an inhibitor, Vif induces degradation of A3G-eYFP and A3F-eYFP, and the cells are not fluorescent. In the presence of an inhibitor, it is expected that Vif will be unable to degrade A3G-eYFP and/or A3F-eYFP, resulting in an increase in yellow fluorescence. In this assay, Vif A3G was screened against the cherry picks ordered from the MLSMR. NIH Chemical Genomics Center [NCGC] NIH Molecular Libraries Probe Centers Network [MLPCN] MLPCN Grant: MH093245 Assay Submitter (PI): Vinay Pathak, National Cancer Institute
A3G-Vif cells were harvested from T225 flask and resuspended in phenol free OPTI-MEM medium with 5% FBS. Then 5 uL of 140,000 cells/mL resuspended cells was dispensed into each well of low base Aurora COC 1,536-well plates (black walled, clear bottom) using a Multidrop Combi dispenser. After overnight culture at 37 deg C with 5% CO2, a total of 23 nL of compounds at 5 selected concentrations from the NPC or positive control (2 mM stock of MG132) in DMSO was transferred to each well of the assay plate using a pintool (Kalypsys, San Diego, CA), and the plates were further incubated at 37 deg C with 5% CO2 for 24 hours. After that, the plates were measured on Acumen Explorer (TTP Lab Tech). The fluorescence was detected by 488 nm/Ex and […].
Potency means the concentration at half of the fitted maximal effect.

| SMILES | Potency |
| --- | --- |
| CC(C)OC(=O)c1cc(C(=O)c2cc(F)ccc2O)coc1=N | 20.6 µM (active) |
| CCC(C)n1c(NC(=O)c2ccccc2)c(C#N)c2nc3ccccc3nc21 (stereo not drawn) | 18.4 µM (active) |
| O=C(N/N=C/c1ccsc1)c1cc(-c2cccs2)nc2ccccc12 | inactive |
| CCn1ncc(/C=N\NC(=O)c2csc3ccccc23)c1C | inactive |
| CCN1/C(=C/c2cc[n+](C)cc2)C=Cc2cc(C)ccc21 | 23.1 µM (active) |
| COc1cc2c(cc1OC)CN(C(=O)c1cc(=O)c3ccccc3o1)CC2 | inactive |
| CC1=C/C(=C\C=C(C#N)C#N)N(C)c2ccccc21 | 2.59 µM (active) |
| COc1cc(/C=C(/C#N)c2nc3ccccc3[nH]2)ccc1OC(=O)c1ccco1 | 3.53 µM (active) |
| CNC(=O)C(Sc1nc(C)nc2c1oc1ccccc12)C(C)=O (stereo not drawn) | inactive |
| COc1cc(SC)ccc1C(=O)N1CCN(c2ccccc2OC)CC1 | inactive |
| CCOC(=O)N1CCN(C(=O)c2[nH]c(C(F)(F)F)nc2-c2ccccc2)CC1 | inactive |
| Cc1ccc(C2=NN(C(=O)c3cccs3)C(c3ccccc3O)C2)cc1 (stereo not drawn) | inactive |
| Cn1c(=O)c2cc(NC(=O)Cc3cccc4ccccc34)ccc2n1-c1ccccc1 | inactive |
| CC(=O)Nc1ccc2c(c1)Cc1ccc(Cl)cc1-2 | inactive |
| C/C(=N/NC(N)=S)c1ccc(Br)s1 | inactive |
| Cc1cccc(Nc2nc(N)nc(-c3oc4ccccc4c3C)n2)c1 | inactive |
| COC(=O)c1ccc(NC(=O)CC2Nc3cc(C)c(C)cc3NC2=O)cc1 (stereo not drawn) | 23.1 µM (active) |
| COc1ccc(-c2coc3cc4oc(=O)cc(-c5ccccc5)c4cc23)cc1F | inactive |
| O=C(NN(c1ccccc1)c1ccccc1)c1ccc([N+](=O)[O-])o1 | inactive |
| O=C(C(=O)N1CCN(c2ccccc2Cl)CC1)c1c[nH]c2ccccc12 | inactive |
| CC(C)(C)C(=O)c1sc2nc(-c3cccs3)cc(C(F)(F)F)c2c1N | 1.3 µM (active) |
| COc1ccc(C(=O)c2sc3nc(C)cc(-c4cccs4)c3c2N)cc1 | 18.4 µM (active) |

| SMILES | Potency |
| --- | --- |
| CCSC1=NSC2=NC(=O)/C(=C\c3coc4ccccc4c3=O)C(=N)N12 | 23.1 µM (active) |
| CN(C)c1ccc(/C=C(\C#N)c2nc3ccccc3c(=O)[nH]2)cc1 | 0.58 µM (active) |
| CCCCN(CCCC)S(=O)(=O)c1ccc(C(=O)Nc2sc3c(c2C(N)=O)CCN(CC)C3)cc1 | 29.1 µM (active) |
| CC1(C(=O)NCc2ccc(F)c(F)c2)Cc2c(-c3cccc(C(N)=O)c3)ccnc2O1 (stereo not drawn) | inactive |
| COc1cc2c(c(OC)c1OC)-c1ccc(N(C)CC(OC)OC)c(=O)cc1[C@@H](NC(C)=O)CC2 | inactive |
| COc1ccc(S(=O)(=O)Nc2cc(Sc3ncn[nH]3)c(O)c3ccccc23)cc1 | inactive |
| CC1(C(=O)NCc2ccccc2)Cc2c(-c3ccc(C(N)=O)cc3)ccnc2O1 (stereo not drawn) | inactive |
| CC1(C(=O)NCc2cccs2)Cc2c(-c3ccc(C(N)=O)cc3)ccnc2O1 (stereo not drawn) | inactive |
| Cc1noc(C)c1COc1ccc(C(=O)NNC(=O)c2ccccc2F)cc1 | inactive |
| Nc1nc(-c2cc(O)ccc2[N+](=O)[O-])cc(-c2ccccc2)c1[N+](=O)[O-] | 15.8 µM (active) |
| Nc1c(C(=O)Nc2ccc(F)cc2)sc2nc(-c3cccs3)cc(C(F)(F)F)c12 | 1.84 µM (active) |
| Cc1ccc(NC(=O)C2CCN(S(=O)(=O)c3ccc(Cl)c(C(F)(F)F)c3)CC2)nc1 | inactive |
| C/C(=N\Nc1nccnc1Cl)c1ccc(Cl)c(Cl)c1 | inactive |
| c1ccc(N=NC2=NN(c3ccccc3)CS2)cc1 | inactive |
| COc1ccc(-c2cc(-c3nnc(COC(=O)c4ccncc4)o3)c3ccccc3n2)cc1OC | inactive |
| Cc1[nH]c2ccccc2c1/C=N/NC(=O)c1cc(-c2ccncc2)nc2ccccc12 | inactive |
| Cn1ccnc1Sc1nc2ccccc2nc1NS(=O)(=O)c1ccccc1 | inactive |
| O=C1c2cccc3c(N4CCCCC4)ccc(c23)C(=O)N1c1cccc(O)c1 | inactive |
| Cc1cccc(NC(=O)/C=C/c2ccc([N+](=O)[O-])s2)c1 | 4.11 µM (active) |
| COc1ccccc1CCC(=O)Nc1ccc2c(c1)c(=O)n(C)n2-c1cccs1 | inactive |
| Cc1ccc(/C=N/NC(=O)c2ccc3ccccc3c2)s1 | inactive |
| CCN(CC)C(=O)Cn1c(C)c(/C=C/c2cc[n+](C)cc2)c2ccccc21 | 12.5 µM (active) |

| SMILES | Potency |
| --- | --- |
| O=C(NC1C/C(=N/O)c2cc3c(cc21)OCO3)C(F)(F)F (stereo not drawn) | inactive |
| COc1cc2c3nnc(-c4ccc(F)cc4)c-3cn(Cc3ccc(C)cc3)c2cc1OC | 5.59 µM (active) |
| Cc1ccc(-c2nc(SCCOc3ccccc3C)n3[nH]c(=O)cc3n2)cc1 | inactive |
| O=C(Nc1ccccc1-c1nc2ccccc2[nH]1)c1ccc(N2C(=O)CCC2=O)cc1 | 23.1 µM (active) |
| c1ccc(Nc2nc(-c3ccccn3)cs2)cc1 | inactive |
| COc1cc(C2Nc3ccc4ncccc4c3C3=C2C(=O)CCC3)ccc1O (stereo not drawn) | inactive |
| COc1ccc(/C=N\NC(=O)c2ccccc2F)cc1COc1ccc(F)cc1F | inactive |
| O=[N+]([O-])c1cc(O)c2ncccc2c1 | inactive |
| Cc1ccc(/C=N/NC(=O)c2cc(C)oc2C)cc1 | inactive |
| COc1cc(C(=O)NCC(=O)N2CCN(S(=O)(=O)c3cc(C)ccc3C)CC2)cc(OC)c1OC | inactive |
| COc1ccc(-c2cnc3c(c2)CCC3(C#N)C#N)cc1 | inactive |
| COc1ccc(-n2nnnc2S(=O)(=O)Cc2ccc(C(=O)O)cc2)cc1 | inactive |
| Cc1ccc(-c2cc(NC=O)c3ncc(-c4cccc(C(=O)N(C)C)c4)n3c2)cc1 | inactive |
| Cc1cccc2cc3c(N)c(C(=O)N4CCCc5ccccc54)sc3nc12 | 14.6 µM (active) |
| CC(C)(C)NC(=S)N/N=C\c1ccc(-c2ccc([N+](=O)[O-])cc2)o1 | 20.6 µM (active) |
| COc1ccccc1NC(=O)c1oc2ccccc2c1NC(=O)c1cccc(OC)c1OC | inactive |
| Cc1cccc(Cn2c(=O)n(CCCC(=O)NCc3ccco3)c(=O)c3ccccc32)c1 | inactive |
| Cc1ccc(CNC(=O)c2cccc3c2C(=O)c2ccc(N4CCCCC4)cc2S3(=O)=O)cc1 | 20.6 µM (active) |
| CC(=O)c1cc(NC(=O)c2ccc(Cl)cc2)c(=O)oc1/C=C/N(C)C | 11.2 µM (active) |
| COc1cc(/C=N\Nc2ccc([N+](=O)[O-])cc2)ccc1OCC(=O)Nc1ccc(C)c(C)c1 | 8.2 µM (active) |
| Cc1ccc(F)c(S(=O)(=O)NC(=O)C2(C)CCN2C(=O)Cc2ccc(Cl)cc2Cl)c1 (stereo not drawn) | inactive |
| Cc1cccc(C)c1NC(=S)NC(C)CCc1ccccc1 (stereo not drawn) | inactive |

| SMILES | Potency |
| --- | --- |
| CN(Cc1cnn(Cc2ccccc2)c1)C(=O)c1cccc(S(=O)(=O)N2CCOCC2)c1 | inactive |
| COc1cc(C(=O)Nc2ccc3c(c2)ncn3C)cc(OC)c1OC | inactive |
| CCOC(=O)c1c(-c2ccc(OC)cc2)csc1/N=C/C1C(=O)CCCC1=O | inactive |
| CCOc1cccc(-n2nnnc2-c2ccc(OC)cc2)c1 | inactive |
| CCN(CC)c1ccc(/C=C/c2cccc[n+]2C)c(OC)c1 | 17.7 µM (active) |
| Cc1nnc(SCC(=O)NCc2ccccc2F)c2nn(-c3ccc(Cl)cc3)c(C)c12 | inactive |
| COc1cnc(-c2ccccn2)nc1Oc1ccc(F)cc1F | inactive |
| O=[N+]([O-])c1ccc(N=Nc2ccc(O)c3ccccc23)cc1 | inactive |
| CCN(CC)c1nc(C=Cc2ccc(N(C)C)cc2)c2nccnc2n1 | 2.06 µM (active) |
| CCCC1=Nc2cc(C(=O)NCc3ccco3)ccc2Sc2ccccc21 | inactive |
| O=C(Cc1ccccc1)N/N=C/c1ccc(-c2ccc([N+](=O)[O-])cc2)o1 | 17.7 µM (active) |
| Nc1c(C(=O)Nc2nccs2)sc2nc(-c3cccs3)cc(C(F)(F)F)c12 | 14 µM (active) |
| Cc1cc(NC(=O)/C(C#N)=C\c2ccc(-c3ccc(SC(F)F)cc3)o2)n(-c2ccccc2)n1 | 14.6 µM (active) |
| Cc1ccccc1OCCc1c(C)[nH]c(=S)[nH]c1=O | inactive |
| C=CCN=c1scc(-c2ccc(F)cc2)n1/N=C/c1ccccn1 | inactive |
| Cn1cc(/C=C2\SC(=O)N(c3ccccc3)C2=O)c2ccccc21 | 20.6 µM (active) |
| COc1ccccc1NS(=O)(=O)c1cc([N+](=O)[O-])ccc1N/N=C/c1c[nH]c2ccccc12 | 16.4 µM (active) |
| CN1C(=O)C(O)(C2COC(C)(C)CC2=O)c2cc(Br)ccc21 (stereo not drawn) | inactive |
| Cc1nnc(NC(=O)CSc2nc(C(C)C)nc3ccccc23)s1 | inactive |
| COc1cccc(/C=N/n2c(C3CCCCC3)n[nH]c2=S)c1O | inactive |
| Cc1c2ccccc2nc2c(F)c(NC(C)C)c(F)c(F)c12 | 10.3 µM (active) |
| CC(NC(=S)Nc1cccc(C(F)(F)F)c1)C(C)(C)C (stereo not drawn) | inactive |

| SMILES | Potency |
| --- | --- |
| O=C(NNC1=Nc2cccc3cccc1c23)c1ccc(Br)cc1 | 18.4 µM (active) |
| COc1ccc(NC(=O)CSc2ccc3c4c(cccc24)C(=O)c2ccccc2-3)cc1 | 7.31 µM (active) |
| Cn1cc(/C=C2\SC(=S)N(NC(=O)c3cccc(Cl)c3)C2=O)c2ccccc21 | 3.66 µM (active) |
| COc1cccc(NC(=O)c2sc3nc(C)c(C(=O)Nc4ccc(C)cc4C)c(-c4ccco4)c3c2N)c1 | inactive |
| Cc1c(-c2nnc(SCC(=O)Nc3ccccc3F)o2)nnn1-c1ccc(F)cc1 | 23.1 µM (active) |
| Cc1ccc2nc(/C(C#N)=C\c3ccc([N+](=O)[O-])o3)[nH]c2c1 | 3.26 µM (active) |
| Cc1ccc(-c2ccc(/C=N/NC(N)=S)o2)cc1 | inactive |
| COc1ccc(-n2cc3c(-c4cccc(Br)c4)nnc(C)c3n2)cc1 | inactive |
| N#C/C(N=Nc1ccccc1O)=N\Nc1ccccc1O | 14.6 µM (active) |
| Cn1cccc1/C=C1\CC(C(C)(C)C)C/C(=C\c2cccn2C)C1=O (stereo not drawn) | 7.31 µM (active) |
| N#Cc1c(Nc2ccccc2)[n+]([O-])c2ccc(Cl)cc2[n+]1[O-] | inactive |
| c1cncc(-c2nc(NCc3cccs3)c3ccccc3n2)c1 | inactive |
| NC(=S)N/N=C/c1ccccc1OC(=O)/C=C/c1ccccc1 | inactive |
| COc1ccc(-c2cnc3c(NC=O)cc(-c4ccoc4)cn23)cc1OC | inactive |
| N#C/C(=C/c1cccs1)c1ccccn1 | 14 µM (active) |
| CC(=O)Nc1cc(-c2ccccc2CN(C)C)cn2c(-c3ccc(C(C)=O)cc3)cnc12 | inactive |
| COc1cc(Cn2c3ccc(NC(=O)CCc4ccccc4)cc3c(=O)n2C)ccc1F | inactive |
| CC(=O)c1cc(NC(=O)c2ccc(C)cc2)c(=O)oc1/C=C/N(C)C | 16.4 µM (active) |
| Cc1ccc(C(=O)CSc2nc(-c3ccccc3)ccc2C#N)cc1 | 18.4 µM (active) |
| Oc1ccc(C2=NNC(=NCc3ccc4c(c3)OCO4)SC2)c(O)c1 | inactive |
